Laboratory results as given in PubChem BioAssay AID1049 (The Scripps Research Institute Molecular Screening Center, 2008).
Out of some 200,000 compounds screened, about 780 (0.39%) were called active. Rule as the data show it: active = TR-FRET ratio above about 2000; inactive = the rest. Many of the other results were omitted from the sample, so actives are more common in it than they were.

Assay: TR-FRET signal artefacts, primary screen, artefact control for PPARgamma SRC-2 agonist project, biochemical (AID 1049)
Conditions: TR-FRET artefact counter-screen; at 8 µM; hits give high values

| Compound | TR-FRET ratio |
| --- | --- |
| Cc1ccccc1-c1n[nH]c(=S)n1/N=C/c1ccc(-c2ccccc2Br)o1 | 2460 (active) |
| O=C(CSCc1ccc(Cl)cc1)N1CCCCC1 | 1510 (inactive) |
| CCCCN(C(=O)c1ccc(OC(F)(F)F)cc1)c1c(N)n(CCC)c(=O)[nH]c1=O | 1420 (inactive) |
| Cc1cc(C)c2c(NC(=O)C3CC3)nn(C)c2n1 | 1370 (inactive) |
| CCn1cc(C(=O)Nc2cc(C)ccc2C)c(=O)c2ccc(C)nc21 | 1650 (inactive) |
| COc1ccc(C2/C(=C(/O)c3ccccc3)C(=O)C(=O)N2c2ncccn2)cc1OC (stereo not given) | 1610 (inactive) |
| CN(C)C(CNC(=O)c1cccc(C#N)c1)c1ccco1 (stereo not given) | 1390 (inactive) |
| COC(=O)CSc1nccc(-c2cccs2)n1 | 1880 (inactive) |
| CCc1nnc(NS(=O)(=O)c2ccc(N=Cc3c(C)[nH]n(-c4ccc(C)cc4)c3=O)cc2)s1 | 1630 (inactive) |
| COc1ccc(OC)c(C(=O)CSc2nnc(-c3cccs3)o2)c1 | 1750 (inactive) |
| COc1ccc(NC(=O)c2sc(N3CCOCC3)nc2-c2ccccc2)c(OC)c1 | 1580 (inactive) |
| COCC(=O)Nc1nnc(COc2ccccc2)s1 | 1270 (inactive) |
| COc1ccc(/C(O)=C2\C(=O)C(=O)N(Cc3ccco3)C2c2ccc(OC)cc2OC)cc1 (stereo not given) | 1620 (inactive) |
| COc1ccc(NC(=O)CSc2nc(C)cs2)cc1 | 1520 (inactive) |
| CCn1c(=O)cc(SCC(=O)NCCC2=CCCCC2)c2ccccc21 | 1870 (inactive) |
| O=C(CSc1nnc(SCc2ccc(Cl)cc2)s1)N/N=C/c1ccccc1Cl | 1600 (inactive) |
| CC(NC(=S)Nc1ccc(S(N)(=O)=O)cc1)c1ccc2c(c1)OCO2 (stereo not given) | 1640 (inactive) |
| CC(C)(C)NC(=O)C(=O)NN=C1CCCCCCC1 | 1240 (inactive) |
| Cc1ccccc1N1C(=O)C(Oc2ccc(Cl)cc2)C1CNCC1CCCO1 (stereo not given) | 1310 (inactive) |
| CC(Sc1nnnn1C)C(=O)NC(=O)NC1CCCCC1 (stereo not given) | 1580 (inactive) |
| Nc1nnc(SCC(=O)Nc2ccc3nc(SCC(=O)Nc4ccccc4)sc3c2)s1 | 1750 (inactive) |
| Cc1cc2ccccc2n1CCC(=O)O | 1790 (inactive) |
| CCn1c(=O)cc(SCC(=O)NCc2ccc3c(c2)OCO3)c2ccccc21 | 2130 (active) |
| Cc1c(Cc2ccccc2)c(=O)oc2cc(OCC(N)=O)ccc12 | 1400 (inactive) |
| Cc1cc(NC(C)C)n2c(nc3ccccc32)c1C#N | 1630 (inactive) |
| N#Cc1ccc(-c2ccc(F)cc2)nc1Sc1ccccc1 | 1500 (inactive) |
| Cc1ccc(-n2[nH]c(C)c(/C=N/N3C(=O)c4cccc5cccc(c45)C3=O)c2=O)cc1 | 1510 (inactive) |

| Compound | TR-FRET ratio |
| --- | --- |
| Cc1cccc2cc(CN(Cc3ccc4c(c3)OCO4)Cc3nnnn3C3CCCC3)c(=O)[nH]c12 | 2020 (active) |
| COc1ccc(OCC(=O)Nc2nnc(-c3ccco3)s2)cc1 | 2240 (active) |
| Cc1ccc2nc(-c3cccc(Br)c3)cc(C(=O)Nn3cnnc3)c2c1 | 1400 (inactive) |
| CCN(C(=O)COC(=O)c1c(NC(C)=O)sc(C)c1C)C1CCS(=O)(=O)C1 (stereo not given) | 1610 (inactive) |
| CNC(=S)N1N=C(c2ccccc2)CC1c1ccc(Br)cc1 (stereo not given) | 1990 (active) |
| CCN(CCn1cccn1)Cc1cn[nH]c1-c1ccc(OC)cc1F | 1510 (inactive) |
| O=C(O)/C=C/c1ccc(OCCCF)cc1 | 1530 (inactive) |
| CCOc1ccc(C(=O)Nc2cccc(-c3ccc4nncn4n3)c2)cc1 | 1400 (inactive) |
| Cc1cc(C)c2c(c1)cc(C)c1nnc(SCC(=O)Nc3cc(C)on3)n12 | 1970 (active) |
| O=C(N1CCCCC1)N1CCN(C(=O)N2CCCCC2)CC1 | 1520 (inactive) |
| Cc1cccc(N2CCN(C(=O)c3cccc(S(=O)(=O)N4CCc5ccccc5C4)c3)CC2C)c1 (stereo not given) | 1420 (inactive) |
| COc1cc(OC)cc(-c2nnc(SCC(=O)Nc3ccc(C(=O)O)cc3)s2)c1 | 2010 (active) |
| Cc1ccc(N2C(=O)C(NC(=O)c3c(F)cccc3F)(C(F)(F)F)C3=C2CC(C)(C)CC3=O)cc1 (stereo not given) | 1460 (inactive) |
| N#Cc1c2c(c(-c3ccccc3)[nH]c1=O)CCCC2 | 1620 (inactive) |
| COc1cccc(-c2ccc(SCC(=O)N3CCN(c4ccccc4)CC3)nn2)c1 | 1690 (inactive) |
| CCC1CO/C(=C(\C(=C(Cl)Cl)N2CCOCC2)[N+](=O)[O-])N1 (stereo not given) | 1690 (inactive) |
| CCOc1ccc(CCNC(=O)CSc2cc(=O)n(C)c3ccc(Cl)cc23)cc1OCC | 1900 (inactive) |
| COc1ccc(C2C(C#N)=C(N)N(c3ncn[nH]3)C3=C2C(=O)CCC3)cc1 (stereo not given) | 1620 (inactive) |
| Fc1ccc(COc2cccc(-c3n[nH]c(=S)o3)c2)cc1 | 2890 (active) |
| Cc1ccccc1N1CCN(CCCOc2ccc3c(C)cc(=O)oc3c2)CC1 | 1510 (inactive) |
| O=C(NCc1ccco1)c1cc(-c2cccnc2)nc2ccc(Cl)cc12 | 1650 (inactive) |
| CCCOc1ccc(NC(=O)C2OC3OC(C)(C)OC3C3OC(C)(C)OC23)cc1 (stereo not given) | 1480 (inactive) |
| C/C=C(\C)C(=O)NCCN1C2=NC[C@H](Cc3ccc(O)cc3)N2C[C@@H]1Cc1ccc(OC)cc1 | 1390 (inactive) |
| Cc1ccc(/C=N\n2c(-c3ccccc3)n[nH]c2=S)s1 | 1450 (inactive) |
| CCC1CCCCN1C(=S)Nc1ccc(C(C)=O)cc1 (stereo not given) | 1340 (inactive) |
| Cc1cccc(-c2ncc(CN3CCC(CO)(CCCc4ccccc4)CC3)cn2)c1 | 1690 (inactive) |
| COc1ccc(Cc2nnc(NC(=O)Cc3cccs3)s2)cc1 | 1330 (inactive) |

| Compound | TR-FRET ratio |
| --- | --- |
| Cc1nc2ccccc2n1CC(=O)N/N=C/c1cccnc1 | 1640 (inactive) |
| Cc1ccc(C)c(-n2cc(CN3CCN(C(=O)c4ncn[nH]4)CC3)c(-c3ccccc3)n2)c1 | 1390 (inactive) |
| Cc1cc(N2C(=O)C(=O)/C(=C(/O)c3ccc(Cl)cc3)C2c2cccc(Br)c2)no1 (stereo not given) | 1980 (active) |
| Cc1cc(OCCCN2CCN(Cc3ccccc3)CC2)ccc1[N+](=O)[O-] | 2000 (active) |
| COc1ccccc1C1/C(=C(/O)c2ccc(C)cc2)C(=O)C(=O)N1Cc1ccco1 (stereo not given) | 1510 (inactive) |
| COc1cc(OC)cc(C(=O)Nc2ccc(-c3nc4ccccc4o3)c(O)c2)c1 | 2300 (active) |
| COc1ccc(CN2CCCC(CNC(=O)c3ccc(F)cc3)C2)cc1OC (stereo not given) | 1400 (inactive) |
| COc1ccc(NC(=O)CN2C(=O)CSC2=O)cc1 | 1580 (inactive) |
| CCCOc1ccc(C2C(C(=O)c3ccc(C)o3)=C(O)C(=O)N2CCCn2ccnc2)cc1 (stereo not given) | 2170 (active) |
| Cc1nnc(SCc2cccc(Cl)c2)n(N)c1=O | 1460 (inactive) |
| O=C(O)CC/C(=N\NC(=O)c1ccc(F)cc1)c1ccc(Br)cc1 | 1580 (inactive) |
| C/C=N/NC(=O)CCCC(=O)N/N=C/C | 1590 (inactive) |
| Cc1ccc(C(=O)O)cc1N1C(=O)CCCC1=O | 1430 (inactive) |
| CCN(CC)CCCNC(=O)CCc1ccccc1 | 1550 (inactive) |
| C=CCNC(=O)CSc1nc2sc(C)c(C)c2c(=O)[nH]1 | 1430 (inactive) |
| NC(=O)CSc1oc(-c2cccs2)nc1S(=O)(=O)c1ccccc1 | 2010 (active) |
| CCCCCC(O)c1cccc(OCc2ccc3ccccc3n2)c1 (stereo not given) | 1460 (inactive) |
| CCOC(=O)c1sc(NC(=O)CSc2nnc(-c3ccco3)o2)c(C(=O)OCC)c1C | 1590 (inactive) |
| COc1cccc(NC(=O)CN(C)C(C)C(=O)Nc2ccc(C#N)cc2)c1 (stereo not given) | 1560 (inactive) |
| Cc1cccc(OCc2nnc(SCC(=O)N3CCN(C(=O)c4ccco4)CC3)n2C)c1C | 1760 (inactive) |
| CN(C)/C=C(/C(=O)c1ccccc1)S(=O)(=O)c1ccc(Cl)cc1 | 1390 (inactive) |
| CCOC(=O)c1sc(NC(=O)CSc2n[nH]c(CC)n2)nc1C | 1730 (inactive) |
| O=C(/C=C/Nc1ccccc1OC(F)(F)F)C(F)(F)F | 1490 (inactive) |
| CCC(C)(C)NC(=O)/C=C/c1cc(OC)c(OC)c(S(=O)(=O)N2CCc3ccccc32)c1 | 1580 (inactive) |
| CC(C)OCCCNC(=S)N1CCC(C(=O)c2ccc3c(c2)OCCO3)CC1 | 1610 (inactive) |
| Cc1ccc(S(=O)(=O)N2CCOCC2)cc1NC(=O)CSc1nnc(N)s1 | 1520 (inactive) |
